To fix the notation:
B1: GBRAP_42_5723 (protein)
chain: MYLVNLEVVVATREELERAIAIWRERNARYRKEKGIIIRLTIAAPEEAAELAAEAEAESAELAKEADKELDWVVVAASADEVGDAIDIAVDLALEERKEE
B2: GBRAP_35_5569 (protein)
chain: STDETIVEMTVNTIEALTLAVPDLDPATLETITRQVVALAREVIEDIKNNLEGLKRILEALRALLAAIRARGLDDPHLQAAAAAVEEAIRLAEKAIKEAE
B3: GBRAP_184_5315 (protein)
chain: EVIRRFITVETKEEAEKKLKEIKEEIKKSGKKYTVYIEVKNPTKELIDTVFEEIKKMKEEGVDADFILVVEEPVDEEMEDYIVEKAKEAGARAVIALPEE
B4: GBRAP_11_2707 (protein)
chain: KKEKLKEIAKLAAEAAALTEQLLKEGVDNKELQAKLTAKIKELTELVKKYADESLKKLAEIAKELWEKALADPENKEQYLKELLATLRVLEGQALLEIEE
B5: GBRAP_52_6040 (protein)
chain: MRERMRRLAREIVELVRAGRLEEARERIRELVETLSLEELELLGEELAELAREAEPEDLDAVMEVALMLADELEKAGYPEVFADDLEARVARAAVENLER
B6: GBRAP_11_2896 (protein)
chain: KKEKLKEAAELAEKAAKLLEELIKEGPDNEELRKKAEEALEKLLELAKKYLDESSVELAESALELFEKAKEDPENAKEYLEQALAYVRVLEGQVLLEIEE
B7: GBRAP_43_5752 (protein)
chain: MEEIIEGAVDFATLAAEDPNISEEQKLKIAKDVFEIVADEGIKLPEELSKLTRALAKSLSLEQLKELLKHLKELAEKYPELKEDFEANAKIIEEAIKKKE
B8: GBRAP_35_5553 (protein)
chain: DFDKEVIEMVRATAEDLLLAVDDLPVDTLITMATQIAELTLKVAKDEKENKEELKELLEATLELLDAVIEKAEKEGAPEEDIEKLRKLKKELEEALKEAE
B9: GBRAP_160_4282 (protein)
chain: GEKLKELAEELREDRDEILSLVDKISAEEVRTFAVTSLGSILMEAIDGELLTDEEEDELAKIIDDLEAELDALKDASPEEIRAAIEKHFDKAIELLEKAA
B10: GBRAP_125_3047 (protein)
chain: SLEELVEALRLLAKKLGYSEEEVEEIARLARKYGVKGTLIAILLAEGEEELAELAAKLTDEQVAEVLLELKAWLEENPDASKEEVLKKLRELLEKALAKT
B11: GBRAP_52_5975 (protein)
chain: MREEMRRLAEEAVALMLAGDREGARALLEEIAETKTEEEITLFMEELAELAKTATPEERDAIVEVALLAEDIWLEAGFDEALADSNVARVAAAAYAAEQA
B12: GBRAP_128_3472 (protein)
chain: GVEEVRKWTKEVMEKMKTADDEEFRELATELAERLLTLPLEEVEAAVEVIKEHLPELTAEKLEILAEVLREARPQATPEKAALFADVESEALLLAEELEE
B13: GBRAP_52_5855 (protein)
chain: SKEKMRKLAEELLKLKLAGKEEELEKKVKELVATLSEEEILELLKELAELAKKANKEEAEAIAEVAELLADEAEKAGFDEDELSYELAKVYAAAYKVLQK
B14: GBRAP_35_5567 (protein)
chain: SFDETTAEMMVNTIEALTEAVEDIDPETLKTITEQITKAAKKVIEEIKDNKEALEKIKKALEKLLKALEKRGLDDPNVKAAAEAVKEAIKEAEKAIKEAE
B15: GBRAP_52_6372 (protein)
chain: REAEARAIVDELLALAEAGDEEGVEALVREVLASGDGALQAAVLREIRRRLEARDHPDPEALLRLAAIVADEVLEAEVDSPEVWAALTALAAAALALERA
B16: GBRAP_160_4778 (protein)
chain: SEKVEELKKSIEEAKEEILESIDTESPEETIIVVKGETGLILAEAYELEIDNDELEDALDEIGDELIEEMKKNKNASKEELKKIVEEYTEKALKKIEELT
B17: GBRAP_43_5750 (protein)
chain: MEEIIEGHVDFALLAAEDPNISEEQKLKIAKDTFDILADENISLPEESSKLTEALAKSLSLEQLKELLAHLKELAKKYPELKELFDKNSKIIEEAIKKLE
B18: GBRAP_80_6795 (protein)
chain: AEERLKKALEEIEKLDKELAKKVKEIVEIAREMGVSTEDLADFAEAIAELLKLDKEKARELVEELKEELEELKKEGNKAEAEAAVRVYAGEALLEVEELE
B19: GBRAP_160_4201 (protein)
chain: SEKVEKVIRLLREETERVIAEVPELSREEVANLADVEYGSVLMEAVELGIENDEILDTIADAADEIRRFLEENRDASVEEIKRGIREITERAIEEIKKIA
B20: GBRAP_160_4006 (protein)
chain: SEEAEKLIKEIKEIFEELKKDIEGLTPEERLTLAKGYAGEILQLAESSKVISDEAVDKIAEILDEFLEELEKNKNAPLEYWKKLIEETLKKIEEVIKEDS
B21: GBRAP_43_5749 (protein)
chain: DEELVAGAVEFTLLAAEDPSISPETVLRAFKATLDLIADTGVRLEEELVAAAAAVAKRLSPEQVEALIEHIKELAAASPEVKETFEAAEEVLRAELAKRR
B22: GBRAP_150_3886 (protein)
chain: DLETALTIASSALDILEATIEDGPKLLEHALKLTKALVDEVKDFSEELQKLAKEALKKIEEAIKLVKAGGKPEEIKKLLEEAAKLLEELEKLLEKKIEEE
B23: GBRAP_52_5963 (protein)
chain: MEARMEALLDELLALRRAGDEAGAEALAREIAETLDDEELRLLGDVLVARIRASDLETAELLLDLAIMLADVLEELGRDPRLASDLLGRAAAAAYALEQA
B24: GBRAP_83_6915 (protein)
chain: MKEITVAAVGDHIDEAFDAAIDLKKEGVEKIIVEAIIKPEEVPRLLEAVKRALEAGVNLELEVFLEGATEEEAEEVEKKLKEIAKEAGKEVKVTVEVIEP
B25: GBRAP_9_7146 (protein)
chain: MEEMVEKIREVMEDAFEEVREIVPEEVKPLVDELREEALKRFEEVVADKSKTKEEIREAAKELIEEFTERVSEKVSPEIAKMVEAIGLTAKLEIEEIYEE
B26: GBRAP_11_2904 (protein)
chain: KKEKLEKLAELLKKAVALLKELLAKGTDDEKLHAEALKVAEEALKLAKEVLDESDVELAEEAVELLKQAKADPANAAQYVQQALAIFSVLEGQVLLKIEE
B27: GBRAP_96_7096 (protein)
chain: MLEEAEALVRELIAALDTDPERARALAERLLEFPVEVVTEAIVRVVKDPADAAKLAELLLELGDEKAEEVLLEAAEKAPGDISKAIIDAMQAYEEAKEAA
B28: GBRAP_184_5075 (protein)
chain: SVREETIRVENVEEARAKMAALAERVRDHRGDLVVLVEMPEADLEIMRAVLEGLAAILAAGYARRVTVGFDAEVTEEQVDEAVALADRLGVNVVLPLKEE
B29: GBRAP_125_3111 (protein)
chain: DMEEVLEALAIVLRALGFDDDEIEEALELARRYGIKGTMIAVALAEGYEEVADLLEKLTEEEVKQALLETAAAIKANPELTPEEVKELLEEVLKKLLAAS

The full ranking holds about 4,500 sequences; the median of “median log2 fold change of GCK-ALFA target abundance (FLAG IP / Myc IP barcode read proportion)” is about 0.078, and the lowest 2% start at about -0.6. This excerpt belongs to a sample that is enriched for the lowest values.

Sequence of GABARAP, O95166 (O95166 whole entry, the tested form may be a part): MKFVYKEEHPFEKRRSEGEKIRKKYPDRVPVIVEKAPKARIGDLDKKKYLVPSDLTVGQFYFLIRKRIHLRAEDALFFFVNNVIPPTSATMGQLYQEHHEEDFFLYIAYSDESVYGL

This experiment concerns the target GABARAP, O95166. As to the kind of experiment: median log2 fold change of GCK-ALFA target abundance (FLAG IP / Myc IP barcode read proportion) (log2 ratio); each designed protein is fused to an ALFA-tag nanobody in HEK293 cells to bring the named protein to FLAG-tagged glucokinase (GCK); Myc marks an untargeted standard; higher = target protein stabilised (more abundant). To be noted: target protein: 3xFLAG-MCP-GCK-ALFA reporter; HEK293 landing pad (RPLP). An outline of the steps:
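Sequencing of reverse-transcribed, amplified circular RNA barcodes from anti-FLAG and anti-Myc immunoprecipitates provided the readout for an ALFA-nanobody-fused binder library recombined into HEK293 landing-pad cells. Those cells were induced with 2 μg mL^−1 doxycycline, transfected with a plasmid expressing a FLAG-tagged target and a Myc-tagged standard, and lysed after 48 h. Target abundance is the per-binder median log2 ratio of FLAG to Myc barcode read proportions. Only barcodes at a proportion of ≥10^−7 in both replicates and binders with ≥3 barcodes per replicate were kept, with a 10^−6 pseudocount added before the two replicates were pooled.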
With B1, the “median log2 fold change” value was 0.104.

For B2, the “median log2 fold change” value was -0.994. As for B3, the figure is 0.243; as for B4, 0.13. Turning to B5, the “median log2 fold change” value is -0.365. Take B6: the “median log2 fold change” value was 0.203. For B7 the value was 0.108; for B8, -0.742; for B9, -0.356.

With B10, the “median log2 fold change” value is -0.274. B11: the “median log2 fold change” value is 0.107. On to B12, for which the “median log2 fold change” value worked out at 0.00124.

Consider B13, for which the “median log2 fold change” value is -0.0898. As to B14, the “median log2 fold change” value stood at 0.378. Consider B15, for which the “median log2 fold change” value was -0.638. On to B16, for which the “median log2 fold change” value was 0.139.

For B17, the “median log2 fold change” value was found to be 0.475. For B18, the “median log2 fold change” value came out at 0.0713.

Regarding B19, the “median log2 fold change” value was -0.204. Take B20: the “median log2 fold change” value was -0.00151.

Consider B21, for which the “median log2 fold change” value is 0.142.

For the molecule B22, the “median log2 fold change” value stood at 0.00752. As for B23, the “median log2 fold change” value was -0.635. As for B24, the figure is 0.19; as for B25, 0.209.

In the case of B26, the “median log2 fold change” value is 0.354.

Turning to B27, the “median log2 fold change” value was determined as 0.123. As to B28, the “median log2 fold change” value came out at 0.0908.

Turning to B29, the “median log2 fold change” value was -0.903.

For the origin of these results see the supplement of paper PMC12632987.
